MITF primary: inhibitors of human MITF. O75030. AlphaScreen MITF homodimerization, bead proximity signal. inhibition, % at 2.6 µM. actives 0.91% (n = 650,000); in the data active means inhibition above about 50%
FBW7 act: human FBW7 E3 ligase activation, primary screen. Q969H0. AlphaScreen FBW7–phospho-cyclin E peptide binding, activator screen. normalized activity (activation), % at 26.1 µM. actives 0.13% (n = 650,000). AID 1259310; in the data active means normalized activity above about 1.9%;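 further: purified mutant Fbw7 with reduced substrate affinity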
Target sequence (Q969H0 whole entry, looked up): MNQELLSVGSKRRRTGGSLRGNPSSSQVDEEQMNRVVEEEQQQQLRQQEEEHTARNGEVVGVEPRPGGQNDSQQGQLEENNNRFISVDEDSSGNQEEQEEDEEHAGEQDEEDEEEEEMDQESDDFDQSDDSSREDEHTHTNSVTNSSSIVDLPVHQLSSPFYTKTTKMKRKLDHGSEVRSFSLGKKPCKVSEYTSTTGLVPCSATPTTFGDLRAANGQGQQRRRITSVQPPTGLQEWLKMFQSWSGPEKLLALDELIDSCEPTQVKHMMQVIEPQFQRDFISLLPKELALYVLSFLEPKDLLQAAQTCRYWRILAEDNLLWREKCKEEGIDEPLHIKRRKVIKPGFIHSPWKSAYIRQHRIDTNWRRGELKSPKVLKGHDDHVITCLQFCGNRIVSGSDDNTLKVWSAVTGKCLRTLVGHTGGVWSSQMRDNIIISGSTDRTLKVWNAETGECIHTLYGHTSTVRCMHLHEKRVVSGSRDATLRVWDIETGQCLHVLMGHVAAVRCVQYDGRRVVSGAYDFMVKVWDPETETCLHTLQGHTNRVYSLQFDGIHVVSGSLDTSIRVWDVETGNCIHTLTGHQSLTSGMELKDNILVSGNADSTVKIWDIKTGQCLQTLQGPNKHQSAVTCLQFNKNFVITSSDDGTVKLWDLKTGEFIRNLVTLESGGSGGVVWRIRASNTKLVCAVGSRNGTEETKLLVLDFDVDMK
TEAD-YAP block: TEAD-YAP interaction inhibition; HEK-TIYL cells, TEAD-Gal4/YAP UAS-luciferase luminescence; inhibition, % at 9.12 µM; actives 1.4% (n = 640,000); in the data active means inhibition above about 32%
GPR151 ag: activates the human receptor GPR151. activation, % at 11.2 µM. actives 1% (n = 650,000). AID 1508602. PathHunter beta-arrestin GPR151 cells, luminescence. Q8TDV0; in the data active means activation above about 4.9%
Numbers stand for hits; . = inactive. Rows were chosen to be rich in hits. Some 3.5% of all compounds tested hit in one or more screens of this group.

SMILES | MITF primary | FBW7 act | TEAD-YAP block | GPR151 ag
COc1cc(SC)ccc1C(=O)Nc1nc2c(s1)C(=O)CC(C)(C)C2 | . | . | . | .
O=C(CSc1cn(CC(=O)N2CCOCC2)c2ccccc12)NCc1ccccc1Cl | . | . | . | .
Cn1nnc2cc(NC(=O)Nc3ccc(I)cc3)ccc21 | . | . | . | .
COCCNc1c(-c2ccc(OC)cc2OC)nc2cnccn12 | . | . | . | .
CC1(C)CC(=O)c2c(n(S(=O)(=O)c3ccc(Cl)cc3)c3ccc(NS(=O)(=O)c4ccc(Cl)cc4)cc23)C1 | . | . | . | .
O=C(N/N=C/C1CC2CCC1C2)c1ccc([N+](=O)[O-])cc1 (stereo not drawn) | . | . | . | .
O=C(CN1CCCC1)Nc1c2c(nc3ccccc13)N(Cc1ccccc1)CC2 | . | . | . | .
Nc1nonc1C(=O)NCCNCc1ccccc1Cl | . | . | . | .
COc1cc(C(=O)Nc2cc(C)on2)c([N+](=O)[O-])cc1OC | . | . | . | .
COc1ccc2c(c1)CC(c1nc3ccc(-c4ccnc(N)n4)cc3[nH]1)CO2 (stereo not drawn) | . | . | . | .
CCOc1cc(/C=C2\C(=O)ON=C2c2ccccc2)ccc1OCc1ccccc1 | 57 | . | . | .
Cc1ccccc1N1CCN(C2=NC(=O)/C(=C\c3ccccc3OC(C)C)S2)CC1 | . | . | . | .
CC1Oc2ccccc2N(CC(=O)N(C(C)C)C(C)C)C1=O (stereo not drawn) | . | . | 51 | .
CC(C)n1c(SCc2ccccc2Cl)nc2c1c(=O)[nH]c(=O)n2C | . | . | 43.4 | .
COc1ccc(N2CCN(CC(=O)N3c4ccccc4CC3C)CC2)cc1 (stereo not drawn) | 65 | . | . | .
C/C(=N\Nc1cccc(C(F)(F)F)c1)C1CC1 | . | 3.4 | . | .
C/C(CC(=O)Nc1ccc(Cl)cc1C)=N\NC(=O)Cc1ccc([N+](=O)[O-])cc1[N+](=O)[O-] | . | . | . | .
Cc1ccc(-c2nc(CS(=O)CC(=O)NCC3CCCO3)c(C)o2)cc1 (stereo not drawn) | . | 1.9 | . | .
Cn1nnc2c(N3CCN(S(=O)(=O)c4ccccc4Cl)CC3)ncnc21 | . | . | 38 | .
Cc1ccc2[nH]c3nc(N/N=C/c4ccc(O)cc4O)nnc3c2c1 | . | . | 63.3 | .
Fc1ccccc1-c1cnn2ccc(NCc3cccnc3)nc12 | . | . | 41.6 | .
CCN(CC(=O)NCc1ccc(Cl)cc1)CN1C(=O)NC2(CCC(C)CC2)C1=O (stereo not drawn) | . | . | . | .
CCN1C(=O)C(=Cc2ccc(-c3ccc(C(C)=O)cc3)o2)C(=O)N(CC)C1=S | 78 | . | . | .
COc1cccc(-c2nc3cc(N)ccc3o2)c1 | . | . | 49 | .
Oc1c(C(Nc2ccc(Cl)cc2)c2ccccn2)ccc2cccnc12 (stereo not drawn) | 69 | . | . | .
SMILES | MITF primary | FBW7 act | TEAD-YAP block | GPR151 ag
Cc1cc(C(=O)CCl)c(C)n1-c1ccccc1F | . | . | . | .
c1ccc2c(c1)OCC(c1nc3ccc(-c4ncnc5[nH]ccc45)cc3[nH]1)O2 (stereo not drawn) | . | . | 48.9 | .
Cc1c(C(=O)NC(=S)Nc2cccc(C(=O)O)c2)cccc1[N+](=O)[O-] | . | . | . | .
Cc1c2c(=O)n(-c3nc4ccccc4s3)[nH]c2cc(=O)n1Cc1ccccc1 | 71 | . | . | .
CC(=O)N1CCc2c(sc(NC(=O)c3ccc(C)cc3)c2C#N)C1 | . | . | 39 | .
N#CC1=C(N)Oc2cc(N)ccc2C1c1cccc(Br)c1 (stereo not drawn) | . | . | 55.1 | .
CCOCCc1nnc(NC(=O)c2c(OC)cccc2OC)s1 | . | . | . | .
N#Cc1c(NC(=O)c2cc(Cl)ccc2[N+](=O)[O-])sc2c1CCC2 | . | . | 37 | .
Cc1c(C(=O)NC(C)C)sc2ncnc(N3CCN(c4ccccc4)CC3)c12 | . | 2.1 | . | .
COc1ccc2c3c(cccc13)C(=O)N(O)C2=O | . | . | . | .
COc1ccc(CCCC(=O)N/N=C/c2cccc(OC)c2O)cc1C | . | . | 42 | .
N#C/C(=C\C=C\c1ccc([N+](=O)[O-])o1)c1nc2ccccc2[nH]1 | . | . | 59 | .
Cn1ccsc1=NC(=O)C1COc2ccccc2O1 (stereo not drawn) | . | . | . | .
COc1ccc(NC(=O)c2nc(-c3ccncc3)no2)c(OC)c1 | . | . | . | .
NC(=S)N/N=C/c1cc(Cl)cc(Cl)c1O | . | . | . | .
CC(=O)c1ccc2c(c1)nc(C)n2-c1ccccc1 | . | . | . | .
Cc1cccc(-c2nnc(C3CCN(S(=O)(=O)c4cccc([N+](=O)[O-])c4)CC3)o2)c1 | . | . | . | .
Cc1cccc(C(=O)/C(C#N)=N/Nc2c(C)n(C)n(-c3ccccc3)c2=O)c1 | . | . | 42.0 | .
O=C(Nc1ccc(Sc2nc3ccccc3s2)c(Cl)c1)c1cc([N+](=O)[O-])ccc1Cl | . | . | 32 | .

Assay outcomes: PubChem, The Scripps Research Institute Molecular Screening Center
